# Test results reported in publication PMC7862700, “An all-to-all approach to the identification of sequence-specific readers for epigenetic DNA modifications on cytosine”.
# Key:
# Assay in all cases: DAPPL (digital affinity profiling via proximity ligation, sequencing); 10 mM Tris-HCl pH 7.5, 50 mM NaCl, 1 mM DTT, 4% glycerol, room temperature, 30 min; GST-TFs on glutathione beads, 16-mer random dsDNA library, 0.1% formaldehyde crosslink after washing; high values mean tight binding
# FLI1 = molecular target: T1, FLI1 (Homo sapiens, UniProt Q01543 1-452); details: protein: recombinant; tags: N-terminal GST; dsDNA, one strand shown
# T1 sequence: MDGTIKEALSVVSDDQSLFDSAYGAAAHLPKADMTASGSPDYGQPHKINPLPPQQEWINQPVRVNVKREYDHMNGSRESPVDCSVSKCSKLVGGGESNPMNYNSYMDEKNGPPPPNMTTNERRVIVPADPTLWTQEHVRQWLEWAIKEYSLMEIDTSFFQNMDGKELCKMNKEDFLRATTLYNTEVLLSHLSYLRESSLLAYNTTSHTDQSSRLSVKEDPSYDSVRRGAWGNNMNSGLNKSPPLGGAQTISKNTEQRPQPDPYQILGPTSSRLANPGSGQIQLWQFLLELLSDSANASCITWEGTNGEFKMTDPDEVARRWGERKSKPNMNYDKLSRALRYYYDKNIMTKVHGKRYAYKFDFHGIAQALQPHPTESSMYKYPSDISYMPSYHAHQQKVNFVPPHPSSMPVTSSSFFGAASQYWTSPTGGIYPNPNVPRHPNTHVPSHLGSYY
# Method in brief: (§1)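 Human transcription factors fused to GST were expressed in yeast, captured on glutathione beads, given DNA barcodes and pooled with a GST-only negative control. Pools were incubated with 200 nmole of a 16-mer random double-stranded DNA library in Tris/NaCl/DTT/glycerol buffer at room temperature for 30 min. They were then washed, crosslinked with 0.1% formaldehyde, proximity-ligated (BsaI/T4 ligase, 1 h, 37 °C), PCR-amplified and sequenced on an Illumina NextSeq500. Binding signal is each 6-mer's read frequency for a factor divided by its frequency for the GST control.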
# ELK1 = molecular target: T2, ELK1 (Homo sapiens, UniProt P19419 1-428); details: protein: recombinant; tags: N-terminal GST; dsDNA, one strand shown
# T2 sequence: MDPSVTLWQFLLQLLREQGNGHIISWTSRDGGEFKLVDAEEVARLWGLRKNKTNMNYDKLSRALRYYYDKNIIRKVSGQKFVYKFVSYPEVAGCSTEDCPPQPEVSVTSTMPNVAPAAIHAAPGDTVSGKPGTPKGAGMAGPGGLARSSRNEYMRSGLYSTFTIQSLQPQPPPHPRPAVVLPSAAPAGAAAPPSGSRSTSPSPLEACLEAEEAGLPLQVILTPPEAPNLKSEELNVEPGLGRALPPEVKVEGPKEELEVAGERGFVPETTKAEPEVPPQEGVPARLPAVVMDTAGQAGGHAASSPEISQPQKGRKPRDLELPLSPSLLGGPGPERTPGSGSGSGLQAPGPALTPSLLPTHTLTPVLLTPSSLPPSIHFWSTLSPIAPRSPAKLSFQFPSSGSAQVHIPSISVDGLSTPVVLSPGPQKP
# Method in brief: as §1
# GABPA = molecular target: T3, GABPA (Homo sapiens, UniProt Q06546 1-454); details: protein: recombinant; tags: N-terminal GST; dsDNA, one strand shown
# T3 sequence: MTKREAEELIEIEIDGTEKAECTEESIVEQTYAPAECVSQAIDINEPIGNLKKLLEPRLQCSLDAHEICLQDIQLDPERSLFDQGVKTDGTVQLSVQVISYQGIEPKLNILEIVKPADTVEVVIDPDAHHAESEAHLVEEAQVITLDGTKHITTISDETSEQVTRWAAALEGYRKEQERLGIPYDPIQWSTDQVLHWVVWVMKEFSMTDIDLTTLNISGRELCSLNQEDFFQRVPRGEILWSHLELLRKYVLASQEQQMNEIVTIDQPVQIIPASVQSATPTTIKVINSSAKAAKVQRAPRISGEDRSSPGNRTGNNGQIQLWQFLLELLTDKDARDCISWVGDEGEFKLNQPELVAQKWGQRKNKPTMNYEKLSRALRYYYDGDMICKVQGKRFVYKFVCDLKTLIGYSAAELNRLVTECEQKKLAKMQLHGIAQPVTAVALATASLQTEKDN
# Method in brief: as §1
# ERG = molecular target: T4, ERG (Homo sapiens, UniProt P11308 1-479); details: protein: recombinant; tags: N-terminal GST; dsDNA, one strand shown
# T4 sequence: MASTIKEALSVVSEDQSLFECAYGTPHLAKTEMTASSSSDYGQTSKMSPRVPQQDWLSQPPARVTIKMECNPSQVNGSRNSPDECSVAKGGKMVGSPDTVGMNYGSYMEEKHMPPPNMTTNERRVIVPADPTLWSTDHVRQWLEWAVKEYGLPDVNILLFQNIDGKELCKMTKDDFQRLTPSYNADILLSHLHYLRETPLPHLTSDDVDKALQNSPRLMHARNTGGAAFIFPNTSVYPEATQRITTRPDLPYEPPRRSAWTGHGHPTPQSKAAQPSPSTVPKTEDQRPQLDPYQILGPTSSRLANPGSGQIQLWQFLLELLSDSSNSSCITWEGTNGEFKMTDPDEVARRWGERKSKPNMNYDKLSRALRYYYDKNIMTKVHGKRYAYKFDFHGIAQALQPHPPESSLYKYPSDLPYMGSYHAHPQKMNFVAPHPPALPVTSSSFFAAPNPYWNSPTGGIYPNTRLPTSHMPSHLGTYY
# Method in brief: as §1
# ELF1 = ELF1 (Homo sapiens, UniProt P32519 1-619); details: protein: recombinant; tags: N-terminal GST; dsDNA, one strand shown
# Method in brief: as §1
# EHF = molecular target: T5, EHF (Homo sapiens, UniProt Q9NZC4 1-300); details: protein: recombinant; tags: N-terminal GST; dsDNA, one strand shown
# T5 sequence: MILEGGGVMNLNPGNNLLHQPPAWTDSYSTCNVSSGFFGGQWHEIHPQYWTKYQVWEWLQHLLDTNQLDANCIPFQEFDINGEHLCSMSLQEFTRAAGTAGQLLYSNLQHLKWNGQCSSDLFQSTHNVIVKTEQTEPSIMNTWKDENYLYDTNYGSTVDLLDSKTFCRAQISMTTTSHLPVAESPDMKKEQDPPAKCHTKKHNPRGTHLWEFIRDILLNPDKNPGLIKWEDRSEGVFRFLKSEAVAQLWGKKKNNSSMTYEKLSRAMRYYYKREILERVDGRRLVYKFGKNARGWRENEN
# Method in brief: as §1
# SPI1 = SPI1 (Homo sapiens, UniProt P17947 1-270); details: protein: recombinant; tags: N-terminal GST; dsDNA, one strand shown
# Method in brief: as §1
# SPIB = SPIB (Homo sapiens, UniProt Q01892 1-262); details: protein: recombinant; tags: N-terminal GST; dsDNA, one strand shown
# Method in brief: as §1
# ELK3 = molecular target: T6, ELK3 (Homo sapiens, UniProt P41970 1-407); details: protein: recombinant; tags: N-terminal GST; dsDNA, one strand shown
# T6 sequence: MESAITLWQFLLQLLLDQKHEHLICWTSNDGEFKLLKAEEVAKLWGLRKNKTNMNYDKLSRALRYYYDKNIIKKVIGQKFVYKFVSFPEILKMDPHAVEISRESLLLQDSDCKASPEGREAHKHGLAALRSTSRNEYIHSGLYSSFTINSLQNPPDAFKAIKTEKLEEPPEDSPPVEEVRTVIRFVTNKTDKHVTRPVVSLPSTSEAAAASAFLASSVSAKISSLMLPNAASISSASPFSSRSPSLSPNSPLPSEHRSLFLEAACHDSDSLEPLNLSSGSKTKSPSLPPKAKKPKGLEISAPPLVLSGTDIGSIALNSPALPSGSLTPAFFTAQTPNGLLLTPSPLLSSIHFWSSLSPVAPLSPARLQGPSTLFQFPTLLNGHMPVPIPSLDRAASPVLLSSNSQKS
# Method in brief: as §1
# FEV = molecular target: T7, FEV (Homo sapiens, UniProt Q99581 1-238); details: protein: recombinant; tags: N-terminal GST; dsDNA, one strand shown
# T7 sequence: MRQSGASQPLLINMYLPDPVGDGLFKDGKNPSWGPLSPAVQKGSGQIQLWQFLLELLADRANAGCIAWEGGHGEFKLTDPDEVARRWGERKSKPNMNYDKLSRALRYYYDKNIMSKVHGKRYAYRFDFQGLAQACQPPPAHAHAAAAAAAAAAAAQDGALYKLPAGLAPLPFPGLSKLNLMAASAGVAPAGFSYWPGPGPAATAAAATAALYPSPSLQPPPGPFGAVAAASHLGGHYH
# Method in brief: as §1
# ETV5 = ETV5 (Homo sapiens, UniProt P41161 1-510); details: protein: recombinant; tags: N-terminal GST; dsDNA, one strand shown
# Method in brief: as §1
# HSF1 = HSF1 (Homo sapiens, UniProt Q00613 1-529); details: protein: recombinant; tags: N-terminal GST; chain copies: 3; dsDNA, one strand shown
# Method in brief: as §1
# SPIC = molecular target: T8, SPIC (Homo sapiens, UniProt Q8N5J4 1-248); details: protein: recombinant; tags: N-terminal GST; dsDNA, one strand shown
# T8 sequence: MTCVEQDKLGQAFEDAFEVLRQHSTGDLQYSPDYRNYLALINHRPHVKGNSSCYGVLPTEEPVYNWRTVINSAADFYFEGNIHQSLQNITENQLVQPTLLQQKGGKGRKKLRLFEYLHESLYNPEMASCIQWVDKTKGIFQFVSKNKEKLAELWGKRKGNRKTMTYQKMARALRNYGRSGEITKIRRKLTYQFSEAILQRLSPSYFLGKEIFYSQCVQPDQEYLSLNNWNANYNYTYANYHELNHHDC
# Method in brief: as §1
# ELF4 = ELF4 (Homo sapiens, UniProt Q99607 1-663); details: protein: recombinant; tags: N-terminal GST; dsDNA, one strand shown
# Method in brief: as §1
# ELK4 = molecular target: T9, ELK4 (Homo sapiens, UniProt P28324-2 1-405); details: protein: recombinant; tags: N-terminal GST; dsDNA, one strand shown
# T9 sequence: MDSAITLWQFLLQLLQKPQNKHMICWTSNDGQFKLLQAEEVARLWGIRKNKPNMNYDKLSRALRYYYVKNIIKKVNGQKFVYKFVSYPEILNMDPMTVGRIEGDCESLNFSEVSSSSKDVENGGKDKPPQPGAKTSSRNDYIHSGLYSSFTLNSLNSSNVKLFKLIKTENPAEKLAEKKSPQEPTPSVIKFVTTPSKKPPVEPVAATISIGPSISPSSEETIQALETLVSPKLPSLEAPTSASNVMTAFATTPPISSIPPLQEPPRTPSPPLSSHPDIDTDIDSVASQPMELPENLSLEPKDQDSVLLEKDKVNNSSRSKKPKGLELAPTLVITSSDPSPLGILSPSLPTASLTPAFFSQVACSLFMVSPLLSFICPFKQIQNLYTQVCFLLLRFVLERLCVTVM
# Method in brief: as §1
# ETV2 = molecular target: T10, ETV2 (Homo sapiens, UniProt O00321 1-342); details: protein: recombinant; tags: N-terminal GST; dsDNA, one strand shown
# T10 sequence: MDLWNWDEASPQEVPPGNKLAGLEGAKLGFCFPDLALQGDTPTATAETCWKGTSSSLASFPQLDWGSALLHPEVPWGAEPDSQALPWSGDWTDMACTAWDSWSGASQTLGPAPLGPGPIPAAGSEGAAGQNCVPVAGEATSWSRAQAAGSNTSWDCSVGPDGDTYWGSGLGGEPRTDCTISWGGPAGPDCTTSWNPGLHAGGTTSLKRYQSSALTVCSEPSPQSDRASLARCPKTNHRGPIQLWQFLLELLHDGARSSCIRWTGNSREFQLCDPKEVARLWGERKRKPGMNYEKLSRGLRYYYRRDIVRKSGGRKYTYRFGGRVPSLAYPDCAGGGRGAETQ
# Method in brief: as §1
# ELF3 = molecular target: T11, ELF3 (Homo sapiens, UniProt P78545 1-371); details: protein: recombinant; tags: N-terminal GST; dsDNA, one strand shown
# T11 sequence: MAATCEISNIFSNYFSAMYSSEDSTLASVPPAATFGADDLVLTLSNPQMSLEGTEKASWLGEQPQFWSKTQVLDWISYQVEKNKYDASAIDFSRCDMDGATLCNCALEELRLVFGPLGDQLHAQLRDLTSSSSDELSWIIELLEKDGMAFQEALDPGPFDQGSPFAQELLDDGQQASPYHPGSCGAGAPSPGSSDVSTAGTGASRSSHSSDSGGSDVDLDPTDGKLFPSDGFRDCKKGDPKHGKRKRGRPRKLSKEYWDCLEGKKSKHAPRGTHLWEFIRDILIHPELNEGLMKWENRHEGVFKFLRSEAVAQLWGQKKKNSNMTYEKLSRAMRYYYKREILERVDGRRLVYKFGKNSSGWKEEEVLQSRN
# Method in brief: as §1
# CRX = CRX (Homo sapiens, UniProt O43186 1-299); details: protein: recombinant; tags: N-terminal GST; dsDNA, one strand shown
# Method in brief: as §1
# ETV1 = ETV1 (Homo sapiens, UniProt P50549 1-477); details: protein: recombinant; tags: N-terminal GST; dsDNA, one strand shown
# Method in brief: as §1
# CRX, sequence (O43186 whole entry): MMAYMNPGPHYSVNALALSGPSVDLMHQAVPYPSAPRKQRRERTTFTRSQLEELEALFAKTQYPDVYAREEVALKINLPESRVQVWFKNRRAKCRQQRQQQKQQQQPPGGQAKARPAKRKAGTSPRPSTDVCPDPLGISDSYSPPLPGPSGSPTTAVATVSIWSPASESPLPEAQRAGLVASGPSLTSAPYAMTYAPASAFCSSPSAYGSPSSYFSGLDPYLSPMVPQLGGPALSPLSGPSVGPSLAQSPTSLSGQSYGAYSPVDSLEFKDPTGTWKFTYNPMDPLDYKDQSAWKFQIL
# ELF1, sequence (P32519 whole entry): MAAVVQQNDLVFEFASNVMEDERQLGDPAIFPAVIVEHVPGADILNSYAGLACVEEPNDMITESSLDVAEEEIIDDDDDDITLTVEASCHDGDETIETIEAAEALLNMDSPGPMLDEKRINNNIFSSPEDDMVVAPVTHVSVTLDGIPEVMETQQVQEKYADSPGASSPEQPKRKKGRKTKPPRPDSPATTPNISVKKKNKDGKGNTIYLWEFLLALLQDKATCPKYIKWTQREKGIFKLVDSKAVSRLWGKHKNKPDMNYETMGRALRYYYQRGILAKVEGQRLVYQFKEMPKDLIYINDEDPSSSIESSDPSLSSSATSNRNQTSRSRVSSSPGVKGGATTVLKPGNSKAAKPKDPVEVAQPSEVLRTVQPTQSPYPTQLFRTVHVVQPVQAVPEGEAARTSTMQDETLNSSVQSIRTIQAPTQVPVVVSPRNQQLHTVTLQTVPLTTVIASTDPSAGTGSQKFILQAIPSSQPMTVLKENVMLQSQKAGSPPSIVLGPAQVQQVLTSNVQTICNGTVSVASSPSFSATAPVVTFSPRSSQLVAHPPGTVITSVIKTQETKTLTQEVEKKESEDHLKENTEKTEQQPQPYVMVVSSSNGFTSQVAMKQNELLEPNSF
# SPIB, sequence (Q01892 whole entry): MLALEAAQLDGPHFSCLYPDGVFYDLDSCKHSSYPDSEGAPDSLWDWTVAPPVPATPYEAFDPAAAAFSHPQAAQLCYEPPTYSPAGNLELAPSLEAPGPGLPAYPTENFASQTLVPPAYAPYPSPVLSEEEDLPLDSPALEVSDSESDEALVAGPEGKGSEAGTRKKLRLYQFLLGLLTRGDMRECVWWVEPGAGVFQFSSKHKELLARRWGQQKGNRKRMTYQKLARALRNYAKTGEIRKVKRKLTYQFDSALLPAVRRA
# ELF4, sequence (Q99607 whole entry): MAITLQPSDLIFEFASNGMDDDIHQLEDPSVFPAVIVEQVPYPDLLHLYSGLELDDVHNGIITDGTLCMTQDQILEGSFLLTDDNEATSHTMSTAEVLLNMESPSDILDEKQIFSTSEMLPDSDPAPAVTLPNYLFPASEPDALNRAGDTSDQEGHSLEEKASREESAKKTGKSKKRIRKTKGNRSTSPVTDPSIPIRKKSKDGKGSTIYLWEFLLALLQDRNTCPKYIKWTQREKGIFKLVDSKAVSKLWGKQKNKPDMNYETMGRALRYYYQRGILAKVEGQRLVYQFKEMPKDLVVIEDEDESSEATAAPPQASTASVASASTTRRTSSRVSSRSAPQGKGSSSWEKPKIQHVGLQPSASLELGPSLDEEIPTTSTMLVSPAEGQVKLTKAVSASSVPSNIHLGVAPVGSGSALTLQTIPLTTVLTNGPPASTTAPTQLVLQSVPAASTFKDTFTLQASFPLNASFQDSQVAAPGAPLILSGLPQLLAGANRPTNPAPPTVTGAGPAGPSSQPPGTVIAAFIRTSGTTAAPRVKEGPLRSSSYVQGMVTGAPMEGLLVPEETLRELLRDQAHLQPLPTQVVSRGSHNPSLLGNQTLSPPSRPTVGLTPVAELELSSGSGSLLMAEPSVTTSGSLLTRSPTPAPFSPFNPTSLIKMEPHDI
# ETV1, sequence (P50549 whole entry): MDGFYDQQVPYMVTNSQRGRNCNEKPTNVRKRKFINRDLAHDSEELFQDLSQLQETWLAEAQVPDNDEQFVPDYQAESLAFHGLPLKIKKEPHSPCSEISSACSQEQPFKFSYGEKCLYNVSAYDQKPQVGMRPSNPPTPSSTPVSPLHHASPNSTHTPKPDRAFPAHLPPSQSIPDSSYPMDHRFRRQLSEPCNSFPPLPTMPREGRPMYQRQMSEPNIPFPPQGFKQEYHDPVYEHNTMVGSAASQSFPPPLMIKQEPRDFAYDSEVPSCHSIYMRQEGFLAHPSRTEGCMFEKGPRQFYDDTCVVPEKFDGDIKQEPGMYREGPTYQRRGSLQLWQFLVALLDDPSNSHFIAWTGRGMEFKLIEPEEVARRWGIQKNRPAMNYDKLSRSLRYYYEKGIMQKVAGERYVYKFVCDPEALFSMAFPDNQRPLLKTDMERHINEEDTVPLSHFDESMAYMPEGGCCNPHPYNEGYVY
# HSF1, sequence (Q00613 whole entry): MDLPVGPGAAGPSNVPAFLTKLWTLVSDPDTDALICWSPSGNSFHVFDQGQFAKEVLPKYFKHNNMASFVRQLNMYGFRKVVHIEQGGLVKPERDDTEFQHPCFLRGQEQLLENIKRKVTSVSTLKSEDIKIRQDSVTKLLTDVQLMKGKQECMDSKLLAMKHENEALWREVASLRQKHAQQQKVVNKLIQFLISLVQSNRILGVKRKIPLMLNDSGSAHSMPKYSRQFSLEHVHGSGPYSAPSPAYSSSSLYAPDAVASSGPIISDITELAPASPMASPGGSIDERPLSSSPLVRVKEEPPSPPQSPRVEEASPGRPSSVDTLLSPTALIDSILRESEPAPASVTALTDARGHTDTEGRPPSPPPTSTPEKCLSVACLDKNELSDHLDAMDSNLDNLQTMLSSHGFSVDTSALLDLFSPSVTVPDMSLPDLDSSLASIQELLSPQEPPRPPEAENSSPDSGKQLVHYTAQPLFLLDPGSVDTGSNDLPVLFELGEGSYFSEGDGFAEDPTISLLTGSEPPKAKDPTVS
# ETV5, sequence (P41161 whole entry): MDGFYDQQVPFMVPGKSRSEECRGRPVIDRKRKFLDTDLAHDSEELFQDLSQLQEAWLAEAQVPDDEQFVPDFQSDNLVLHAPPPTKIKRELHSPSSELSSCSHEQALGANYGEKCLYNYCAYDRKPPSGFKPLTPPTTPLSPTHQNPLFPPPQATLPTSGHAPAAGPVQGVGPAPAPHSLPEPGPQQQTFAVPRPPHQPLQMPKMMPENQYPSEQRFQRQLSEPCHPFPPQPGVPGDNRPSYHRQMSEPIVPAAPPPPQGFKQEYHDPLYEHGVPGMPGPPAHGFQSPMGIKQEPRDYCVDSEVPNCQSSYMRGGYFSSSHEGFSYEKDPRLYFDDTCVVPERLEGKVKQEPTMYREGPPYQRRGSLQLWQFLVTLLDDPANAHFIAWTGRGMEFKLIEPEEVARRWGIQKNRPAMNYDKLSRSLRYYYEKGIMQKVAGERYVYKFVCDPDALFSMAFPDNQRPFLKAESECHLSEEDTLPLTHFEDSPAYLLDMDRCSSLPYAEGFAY
sequence,measurement,setting,value
TTACGG,binding signal,FLI1,"1.3 fold enrichment (6-mer frequency, TF over GST control)"
same,binding signal,ELK1,"1.23 fold enrichment (6-mer frequency, TF over GST control)"
same,binding signal,GABPA,"1.22 fold enrichment (6-mer frequency, TF over GST control)"
same,binding signal,ERG,"1.31 fold enrichment (6-mer frequency, TF over GST control)"
same,binding signal,ELF1,"1.26 fold enrichment (6-mer frequency, TF over GST control)"
same,binding signal,EHF,"1.31 fold enrichment (6-mer frequency, TF over GST control)"
same,binding signal,SPI1,"1.37 fold enrichment (6-mer frequency, TF over GST control)"
same,binding signal,SPIB,"1.38 fold enrichment (6-mer frequency, TF over GST control)"
same,binding signal,ELK3,"1.48 fold enrichment (6-mer frequency, TF over GST control)"
same,binding signal,FEV,"1.22 fold enrichment (6-mer frequency, TF over GST control)"
same,binding signal,ETV5,"1.27 fold enrichment (6-mer frequency, TF over GST control)"
same,binding signal,HSF1,"1.43 fold enrichment (6-mer frequency, TF over GST control)"
same,binding signal,SPIC,"1.26 fold enrichment (6-mer frequency, TF over GST control)"
same,binding signal,ELF4,"1.25 fold enrichment (6-mer frequency, TF over GST control)"
same,binding signal,ELK4,"1.19 fold enrichment (6-mer frequency, TF over GST control)"
same,binding signal,ETV2,"1.36 fold enrichment (6-mer frequency, TF over GST control)"
same,binding signal,ELF3,"1.35 fold enrichment (6-mer frequency, TF over GST control)"
same,binding signal,CRX,"1.86 fold enrichment (6-mer frequency, TF over GST control)"
same,binding signal,ETV1,"1.25 fold enrichment (6-mer frequency, TF over GST control)"
